SMILES strings stand for the structures. Calls of active or inactive are those of the source. How the source made its calls: active means hit-call score of the fitted dose curve at least 0.9, where 1 is the maximum; inactive means score below 0.9.

Chain of human Aurora-A (AURKA) Other Protein Kinase, AURKA (gene 6790) (O14965 whole entry, looked up): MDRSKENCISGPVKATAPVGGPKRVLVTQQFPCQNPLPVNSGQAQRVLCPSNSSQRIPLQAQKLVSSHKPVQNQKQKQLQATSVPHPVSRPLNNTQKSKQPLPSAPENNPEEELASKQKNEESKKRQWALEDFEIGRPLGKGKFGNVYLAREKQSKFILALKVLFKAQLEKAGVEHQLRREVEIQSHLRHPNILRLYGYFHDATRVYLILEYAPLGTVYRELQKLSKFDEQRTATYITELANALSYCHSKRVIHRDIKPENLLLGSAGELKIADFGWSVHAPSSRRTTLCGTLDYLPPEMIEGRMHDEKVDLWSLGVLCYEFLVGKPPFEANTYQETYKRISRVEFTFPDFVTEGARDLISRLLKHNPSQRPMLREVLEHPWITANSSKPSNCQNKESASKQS

The target of the assay is human Aurora-A (AURKA) Other Protein Kinase, AURKA (gene 6790) (UniProt O14965). Kind of assay: ERF_FR_ENZ_hAURKA: Eurofins (ERF) Enzymatic Radiometric [10 uM ATP] KinaseProfiler LeadHunter Assay for human Aurora-A (AURKA) Other Protein Kinase. How it is done:
ERF_FR_ENZ_hAURKA is a biochemical, single-readout assay that uses extracted gene-proteins in a cell-free assay. Measurements were taken 0.25 hour after chemical dosing in a 96-well plate. See Aurora-A Human Other Protein Kinase Enzymatic LANCE Assay [Km ATP], Cerep.ERF_FR_ENZ_hAURKA is an assay component calculated from the ERF_FR_ENZ_hAURKA assay. It is designed to measure enzyme activity using a type of enzyme reporter as detected by fluorescence intensity with LANCE technology.Data from the assay component ERF_FR_ENZ_hAURKA was analyzed at the assay endpoint, ERF_FR_ENZ_hAURKA, in the positive analysis fitting direction relative to DMSO as the negative control and baseline of activity. Using a type of enzyme reporter, loss-of-signal activity can be used to understand changes in enzymatic activity as they relate to gene AURKA. To generalize the intended target to other relatable targets, this assay endpoint is annotated to the kinase intended target family, where the subfamily is serine/threonine kinase.
Aurora-A (h) is incubated with 8 mM MOPS pH 7.0, 0.2 mM EDTA, 200 uM LRRASLG (Kemptide), 10 mM MgAcetate and [gamma-33P]-ATP (specific activity and concentration as required). The reaction is initiated by the addition of the Mg/ATP mix. After incubation for 40 minutes at room temperature, the reaction is stopped by the addition of phosphoric acid to a concentration of 0.5%. […]
Take `O=C(/C=C/c1ccc(O)cc1)CC(=O)/C=C/c1ccc(O)cc1`: the molecule was called inactive.

The values are drawn from PubChem BioAssay AID2284075 (EPA ToxCast).
